Assay outcomes: PubChem BioAssay, several laboratories
SKKanGAS inh: inhibitors of SKKanGAS S. pyogenes growth in kanamycin (SK-promoter or general growth effect) | BacTiter-Glo, 6 h | AID 1662 | inhibition, % at 7.5 µM | 300,000 compounds, 1.3% hits;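 active means mean replicate score, as percent of positive control median, at least 50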;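 further: strain carries kanamycin resistance gene driven by streptokinase promoter and grows in 40 µg/ml kanamycin; loss of luminescence reflects streptokinase promoter inhibition or plain growth inhibition; 0% = median of DMSO wells and 100% = positive control at its reference dose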
PfHsp90 set2: reduces growth (ATP signal) of yeast expressing P. falciparum Hsp90 | inhibition, % at 9.4 µM | S. cerevisiae expressing PfHsp90, BacTiter-Glo ATP, 48 h; yeast lacking PDR1 and PDR3 efflux regulators | 310,000 compounds, 0.32% hits;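 active means every replicate shows inhibition above about 80%, whatever the replicate mean, limit read from the data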;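 further: 0% = DMSO neutral controls and 100% = 20 µM radicicol positive controls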
TIM10 inh: growth inhibitors of TIM10 yeast strain. S. cerevisiae TIM10 strain growth, BacTiter-Glo luminescence, 24 h. 330,000 compounds, 1.4% hits. inhibition, % at 10 µM;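 active means inhibition of 40% or more at the single tested concentration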;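 further: wild-type TIM10 isogenic control strain grown at permissive 25 °C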
tim23-1 inh: inhibits growth of tim23-1 mutant yeast; S. cerevisiae tim23-1 growth, BacTiter-Glo luminescence, 24 h; inhibition, % at 20 µM; 330,000 compounds, 1.3% hits;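 active means growth inhibition of the mutant yeast at or above 50%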;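 further: temperature-sensitive mutant grown at 25 °C; plate controls were DMSO-treated mutant yeast for no effect and medium wells lacking yeast for full effect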
tim10-1 inh: inhibits growth of tim10-1 mutant yeast; S. cerevisiae tim10-1 ts strain growth, BacTiter-Glo, 24 h; inhibition, % at 20 µM; 330,000 compounds, 2.2% hits; AID 463190;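 active means inhibition of at least 40%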;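 further: mutant grown at 25 °C; 0% = DMSO wells with yeast and 100% = wells holding no yeast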
tim23-1 conf: confirmation of tim23-1 mutant yeast growth inhibitors; shares compounds with tim23-1 inh; S. cerevisiae tim23-1 growth, BacTiter-Glo luminescence, 24 h; inhibition, % at 20 µM; 4,400 compounds, 83% hits; AID 463218;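 active means inhibition above about 39% in either of two replicate wells at 20 µM, limit read from the data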;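 further: temperature-sensitive tim23-1 mutant grown at 25 °C; 0% = DMSO wells with yeast and 100% = medium wells without yeast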
* marks the source's active call; other numbers are inactive results; ? = inconclusive; · = no result shown. This is a sample that favours compounds with a hit; in the whole collection about 4.4% have one here.

SMILES | SKKanGAS inh | PfHsp90 set2 | TIM10 inh | tim23-1 inh | tim10-1 inh | tim23-1 conf
CCOc1ccccc1N1CCN(Cc2cccc(OC)c2O)CC1 | 2 | -10 | -1 | 27 | 16 | ·
COc1cccc(CNn2c(-c3cccc(C)c3)nc3ccccc3c2=O)c1O | 3 | · | 20 | 57* | 28 | 45*
Cc1nn2c(=O)cc(CSCC(=O)Nc3ccccc3Cl)nc2s1 | -8 | 1 | 2 | 13 | -2 | ·
COC(=O)c1ccccc1NC(=O)c1sc(N)nc1C | · | 0 | -13 | -8 | 14 | ·
Cc1ccc2nc(N3C(=O)CNC3=S)sc2c1 | 89* | 9 | 29 | 64* | 22 | 66*
CC1CCCN(S(=O)(=O)c2ccc3[nH]c4c(c3c2)CCCC4)C1 (stereo unspecified) | 0 | 30 | 33 | 56* | 32 | 56*
CC1(C)COC(c2cc3c(cc2Br)OCO3)OC1 | · | -15 | · | · | · | ·
Cc1ccc(S(=O)(=O)NC(CC(C)C)C(=O)N2CCN(C/C=C/c3ccccc3)CC2)cc1 (stereo unspecified) | · | 5 | 16 | 34 | 38 | ·
O=C(CC(=O)NN=Cc1ccc2c(c1)CCC2)NN=Cc1ccc2c(c1)CCC2 | · | 9 | · | · | · | ·
O=C(Nc1cccc(NC(=O)c2ccco2)c1)c1cccc(Br)c1 | 3 | -9 | 7 | 58* | -10 | 60*
Cc1c(NCc2cc(Cl)cc(Cl)c2O)c(=O)n(-c2ccccc2)n1C | 85* | -26 | 36 | 55* | 35 | 38
Cc1cccc(/N=C/c2c(O)ccc3oc4c(c23)CCCC4)n1 | 7 | -5 | 37 | 70* | 37 | 74*
Cc1nc(NS(=O)(=O)c2ccccc2)sc1C(=O)N/N=C/c1ccccc1 | 17 | -27 | -6 | 17 | -10 | ·
COc1cc2nc(C3CCC3)nc(N3CCN(c4ccccc4OC)CC3)c2cc1OC | ? | 37 | 39 | 53* | 30 | 44*
CSC1=NC(C)(C)C=C(/C=C/c2ccc(Cl)cc2Cl)N1 | -17 | 9 | 24 | 44 | 38 | ·
CN1c2ccccc2C(=O)/C(=C\Nc2ccc(F)cc2)S1(=O)=O | 10 | 16 | 5 | 15 | -6 | ·
CC(Cc1cccs1)NC(=O)Nc1ccc(Cl)cc1 (stereo unspecified) | 16 | 6 | 13 | 25 | 36 | ·
O=C(NCCN1CCCC1=O)C1CCC(=O)N(CCc2cccc(F)c2)C1 (stereo unspecified) | 1 | 16 | 8 | 10 | 4 | ·
Cc1cc(C(=O)Nc2ccc(Br)cn2)sc1C | · | 43 | 11 | 64* | 0 | 68*
O=C(COCc1ccccc1)N[C@@H]1c2ccccc2CC[C@H]1OCc1ccccc1 | · | 15 | 17 | 52* | 25 | 38
Cc1ccc(C)c(OCC(=O)NCC(c2ccco2)N2CCCCC2)c1 (stereo unspecified) | -8 | 28 | 0 | 0 | -5 | ·
Cc1sc(NC(=O)c2cccs2)c(C(N)=O)c1C | -14 | -14 | 22 | 51* | 21 | 67*
CC(=O)Nc1c(Cl)c2c(c(Cl)c1Br)-c1ccc(Cl)cc1C2 | · | -10 | · | · | · | ·
CC(C)(C)NC(=O)C12CCC(C)(c3nc4ccccc4nc31)C2(C)C (stereo unspecified) | 4 | · | 38 | 53* | 39 | 37
Oc1ccc(/C=N/Nc2cccc3cccnc23)c(O)c1 | 6 | -1 | 19 | 58* | -4 | 57*
CC(C)CC1NC(=O)N(CC(=O)Nc2cc(S(=O)(=O)N3CCOCC3)ccc2Cl)C1=O (stereo unspecified) | · | -1 | -5 | 2 | 1 | ·
CC1(C)CC(=O)C(N=Nc2cccc([N+](=O)[O-])c2)=C(O)C1 | 2 | -3 | 20 | 88* | 25 | 93*
S=c1[nH]nc(-c2ccncc2)n1Cc1ccccc1 | 0 | -15 | 10 | 4 | 9 | ·
COc1cc2c3c(c1)C(C)CC(C)(C)N3C(=O)C2=O (stereo unspecified) | 1 | 9 | -2 | 51* | 32 | 63*
